Source: PMC7862700, “An all-to-all approach to the identification of sequence-specific readers for epigenetic DNA modifications on cytosine”

How the values were obtained:
Assay in all cases: DAPPL (digital affinity profiling via proximity ligation, sequencing); 10 mM Tris-HCl pH 7.5, 50 mM NaCl, 1 mM DTT, 4% glycerol, room temperature, 30 min; GST-TFs on glutathione beads, 16-mer random dsDNA library, 0.1% formaldehyde crosslink after washing; high values mean tight binding
FEV = target: T1, FEV (Homo sapiens, UniProt Q99581 1-238); settings: protein: recombinant; tags: N-terminal GST; dsDNA, one strand shown
T1 sequence: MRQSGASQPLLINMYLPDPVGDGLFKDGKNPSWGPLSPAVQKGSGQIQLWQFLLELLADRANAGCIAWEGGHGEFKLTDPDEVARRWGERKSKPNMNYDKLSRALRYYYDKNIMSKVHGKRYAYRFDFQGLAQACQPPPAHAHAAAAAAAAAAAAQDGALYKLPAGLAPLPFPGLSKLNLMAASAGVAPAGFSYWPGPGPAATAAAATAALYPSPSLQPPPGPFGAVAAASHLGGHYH
Summary of the method: (§1)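 Binding signal is each hexamer's read frequency for a factor divided by its frequency in the tag-only sample. The factors were GST-fused human transcription factors from yeast, captured on glutathione beads, DNA-barcoded and pooled with that sample. Pools were incubated with 200 nmole of a random double-stranded 16-mer DNA library in Tris/NaCl/DTT/glycerol buffer at room temperature for 30 min, then washed, crosslinked with 0.1% formaldehyde, proximity-ligated with BsaI/T4 ligase (1 h, 37 °C), PCR-amplified and sequenced on an Illumina NextSeq500.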

ETV5 = ETV5 (Homo sapiens, UniProt P41161 1-510); settings: protein: recombinant; tags: N-terminal GST; dsDNA, one strand shown
ETV5, sequence (P41161 whole entry): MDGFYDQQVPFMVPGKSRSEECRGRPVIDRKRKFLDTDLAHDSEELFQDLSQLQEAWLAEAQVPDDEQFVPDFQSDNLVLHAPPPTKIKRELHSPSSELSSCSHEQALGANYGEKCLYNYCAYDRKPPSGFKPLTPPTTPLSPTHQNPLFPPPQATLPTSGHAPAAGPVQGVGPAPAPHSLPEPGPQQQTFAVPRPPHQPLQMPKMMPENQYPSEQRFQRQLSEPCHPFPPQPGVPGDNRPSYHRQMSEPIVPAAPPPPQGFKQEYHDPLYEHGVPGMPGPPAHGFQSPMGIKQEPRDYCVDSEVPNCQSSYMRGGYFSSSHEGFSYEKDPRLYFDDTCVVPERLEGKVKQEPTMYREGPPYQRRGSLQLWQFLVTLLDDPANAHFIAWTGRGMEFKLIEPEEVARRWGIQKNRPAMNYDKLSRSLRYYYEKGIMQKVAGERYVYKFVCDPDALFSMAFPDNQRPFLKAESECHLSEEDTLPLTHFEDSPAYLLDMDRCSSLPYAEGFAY
Summary of the method: as §1

HSF1 = HSF1 (Homo sapiens, UniProt Q00613 1-529); settings: protein: recombinant; tags: N-terminal GST; chain copies: 3; dsDNA, one strand shown
HSF1, sequence (Q00613 whole entry): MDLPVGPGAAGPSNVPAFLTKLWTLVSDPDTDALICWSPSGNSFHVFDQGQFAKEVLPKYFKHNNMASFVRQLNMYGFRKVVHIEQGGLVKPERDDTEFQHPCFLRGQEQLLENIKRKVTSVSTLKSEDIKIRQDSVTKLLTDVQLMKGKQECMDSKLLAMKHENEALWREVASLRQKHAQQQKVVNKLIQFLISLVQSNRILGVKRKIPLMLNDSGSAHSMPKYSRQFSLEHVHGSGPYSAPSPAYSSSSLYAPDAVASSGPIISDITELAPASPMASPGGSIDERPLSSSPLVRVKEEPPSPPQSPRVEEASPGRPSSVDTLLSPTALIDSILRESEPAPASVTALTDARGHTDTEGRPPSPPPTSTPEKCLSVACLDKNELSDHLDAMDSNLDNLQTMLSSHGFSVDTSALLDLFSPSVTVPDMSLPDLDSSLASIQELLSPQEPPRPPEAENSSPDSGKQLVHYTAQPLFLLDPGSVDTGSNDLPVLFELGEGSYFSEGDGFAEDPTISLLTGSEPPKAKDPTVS
Summary of the method: as §1

SPIC = target: T2, SPIC (Homo sapiens, UniProt Q8N5J4 1-248); settings: protein: recombinant; tags: N-terminal GST; dsDNA, one strand shown
T2 sequence: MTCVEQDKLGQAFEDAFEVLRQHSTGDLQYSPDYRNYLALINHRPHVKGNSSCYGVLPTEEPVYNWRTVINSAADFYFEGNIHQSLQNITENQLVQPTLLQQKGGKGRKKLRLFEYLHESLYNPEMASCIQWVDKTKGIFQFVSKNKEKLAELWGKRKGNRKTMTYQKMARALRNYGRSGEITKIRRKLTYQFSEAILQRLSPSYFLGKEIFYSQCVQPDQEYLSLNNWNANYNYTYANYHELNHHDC
Summary of the method: as §1

ELF4 = ELF4 (Homo sapiens, UniProt Q99607 1-663); settings: protein: recombinant; tags: N-terminal GST; dsDNA, one strand shown
ELF4, sequence (Q99607 whole entry): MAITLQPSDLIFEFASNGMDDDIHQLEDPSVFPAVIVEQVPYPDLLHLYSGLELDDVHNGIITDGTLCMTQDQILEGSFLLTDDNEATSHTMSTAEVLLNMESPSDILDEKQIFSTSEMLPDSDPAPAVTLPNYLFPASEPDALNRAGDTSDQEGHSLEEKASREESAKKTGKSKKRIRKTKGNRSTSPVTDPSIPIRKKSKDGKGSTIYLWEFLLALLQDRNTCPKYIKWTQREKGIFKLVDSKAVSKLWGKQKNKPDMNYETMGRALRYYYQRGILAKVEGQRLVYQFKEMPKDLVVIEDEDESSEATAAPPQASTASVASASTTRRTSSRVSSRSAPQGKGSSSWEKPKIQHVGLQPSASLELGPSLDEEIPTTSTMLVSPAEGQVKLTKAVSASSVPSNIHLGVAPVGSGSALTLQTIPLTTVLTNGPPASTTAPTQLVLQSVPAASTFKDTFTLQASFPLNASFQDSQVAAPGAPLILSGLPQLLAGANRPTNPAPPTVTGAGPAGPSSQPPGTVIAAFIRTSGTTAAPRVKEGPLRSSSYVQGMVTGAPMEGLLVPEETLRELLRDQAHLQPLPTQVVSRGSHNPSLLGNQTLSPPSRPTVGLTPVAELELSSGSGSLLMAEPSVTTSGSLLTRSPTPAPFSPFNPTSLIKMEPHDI
Summary of the method: as §1

ELK4 = target: T3, ELK4 (Homo sapiens, UniProt P28324-2 1-405); settings: protein: recombinant; tags: N-terminal GST; dsDNA, one strand shown
T3 sequence: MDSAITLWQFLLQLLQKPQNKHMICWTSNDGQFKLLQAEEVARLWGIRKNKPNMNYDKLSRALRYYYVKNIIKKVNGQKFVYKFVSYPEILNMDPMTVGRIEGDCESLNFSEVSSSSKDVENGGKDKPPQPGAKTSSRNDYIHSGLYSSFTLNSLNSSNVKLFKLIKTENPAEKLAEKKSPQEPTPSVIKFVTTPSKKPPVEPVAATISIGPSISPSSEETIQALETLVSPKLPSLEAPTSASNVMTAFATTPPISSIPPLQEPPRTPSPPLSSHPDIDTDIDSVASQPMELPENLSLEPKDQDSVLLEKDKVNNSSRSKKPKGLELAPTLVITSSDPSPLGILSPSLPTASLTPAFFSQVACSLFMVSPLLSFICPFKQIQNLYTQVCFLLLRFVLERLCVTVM
Summary of the method: as §1

ETV2 = target: T4, ETV2 (Homo sapiens, UniProt O00321 1-342); settings: protein: recombinant; tags: N-terminal GST; dsDNA, one strand shown
T4 sequence: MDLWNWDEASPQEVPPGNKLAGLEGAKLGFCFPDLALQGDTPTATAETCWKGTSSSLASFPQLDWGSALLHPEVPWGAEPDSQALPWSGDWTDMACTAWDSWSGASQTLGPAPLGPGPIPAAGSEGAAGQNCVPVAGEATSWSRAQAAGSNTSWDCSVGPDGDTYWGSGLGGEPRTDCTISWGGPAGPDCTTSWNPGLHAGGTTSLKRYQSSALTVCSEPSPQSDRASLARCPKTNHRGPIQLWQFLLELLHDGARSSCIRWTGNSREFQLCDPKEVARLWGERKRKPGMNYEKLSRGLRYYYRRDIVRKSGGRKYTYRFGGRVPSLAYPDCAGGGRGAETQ
Summary of the method: as §1

ELF3 = target: T5, ELF3 (Homo sapiens, UniProt P78545 1-371); settings: protein: recombinant; tags: N-terminal GST; dsDNA, one strand shown
T5 sequence: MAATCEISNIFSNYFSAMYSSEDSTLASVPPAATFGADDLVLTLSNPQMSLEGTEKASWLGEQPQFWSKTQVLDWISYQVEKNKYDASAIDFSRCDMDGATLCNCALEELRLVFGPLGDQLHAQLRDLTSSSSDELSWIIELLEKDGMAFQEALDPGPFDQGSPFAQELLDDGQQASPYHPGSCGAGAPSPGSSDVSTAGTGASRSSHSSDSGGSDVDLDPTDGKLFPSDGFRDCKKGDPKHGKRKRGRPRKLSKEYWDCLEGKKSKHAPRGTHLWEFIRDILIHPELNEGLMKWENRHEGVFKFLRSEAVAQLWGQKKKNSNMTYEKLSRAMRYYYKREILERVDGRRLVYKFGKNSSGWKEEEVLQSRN
Summary of the method: as §1

CRX = CRX (Homo sapiens, UniProt O43186 1-299); settings: protein: recombinant; tags: N-terminal GST; dsDNA, one strand shown
CRX, sequence (O43186 whole entry): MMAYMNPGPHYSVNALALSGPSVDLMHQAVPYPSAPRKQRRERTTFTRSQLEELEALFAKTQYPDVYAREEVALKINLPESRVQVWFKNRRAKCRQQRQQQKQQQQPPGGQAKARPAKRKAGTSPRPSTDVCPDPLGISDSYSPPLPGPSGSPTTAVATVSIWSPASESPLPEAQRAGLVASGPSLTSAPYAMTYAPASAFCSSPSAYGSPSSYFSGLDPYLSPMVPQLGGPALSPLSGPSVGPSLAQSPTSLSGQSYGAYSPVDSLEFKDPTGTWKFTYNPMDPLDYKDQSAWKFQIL
Summary of the method: as §1

ETV1 = ETV1 (Homo sapiens, UniProt P50549 1-477); settings: protein: recombinant; tags: N-terminal GST; dsDNA, one strand shown
ETV1, sequence (P50549 whole entry): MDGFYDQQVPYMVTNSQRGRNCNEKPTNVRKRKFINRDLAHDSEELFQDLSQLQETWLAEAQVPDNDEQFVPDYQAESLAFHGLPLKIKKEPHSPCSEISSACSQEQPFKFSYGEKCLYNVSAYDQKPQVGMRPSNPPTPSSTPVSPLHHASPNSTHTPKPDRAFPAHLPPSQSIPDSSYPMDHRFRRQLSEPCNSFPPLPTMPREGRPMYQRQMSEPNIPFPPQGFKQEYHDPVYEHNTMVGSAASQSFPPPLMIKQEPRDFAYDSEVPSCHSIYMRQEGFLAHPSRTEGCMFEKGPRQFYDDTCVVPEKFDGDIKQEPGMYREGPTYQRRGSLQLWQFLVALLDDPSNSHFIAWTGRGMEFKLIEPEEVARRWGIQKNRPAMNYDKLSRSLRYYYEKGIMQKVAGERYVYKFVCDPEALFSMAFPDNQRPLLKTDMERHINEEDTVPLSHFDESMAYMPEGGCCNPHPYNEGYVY
Summary of the method: as §1

ERF = target: T6, ERF (Homo sapiens, UniProt P50548 1-548); settings: protein: recombinant; tags: N-terminal GST; dsDNA, one strand shown
T6 sequence: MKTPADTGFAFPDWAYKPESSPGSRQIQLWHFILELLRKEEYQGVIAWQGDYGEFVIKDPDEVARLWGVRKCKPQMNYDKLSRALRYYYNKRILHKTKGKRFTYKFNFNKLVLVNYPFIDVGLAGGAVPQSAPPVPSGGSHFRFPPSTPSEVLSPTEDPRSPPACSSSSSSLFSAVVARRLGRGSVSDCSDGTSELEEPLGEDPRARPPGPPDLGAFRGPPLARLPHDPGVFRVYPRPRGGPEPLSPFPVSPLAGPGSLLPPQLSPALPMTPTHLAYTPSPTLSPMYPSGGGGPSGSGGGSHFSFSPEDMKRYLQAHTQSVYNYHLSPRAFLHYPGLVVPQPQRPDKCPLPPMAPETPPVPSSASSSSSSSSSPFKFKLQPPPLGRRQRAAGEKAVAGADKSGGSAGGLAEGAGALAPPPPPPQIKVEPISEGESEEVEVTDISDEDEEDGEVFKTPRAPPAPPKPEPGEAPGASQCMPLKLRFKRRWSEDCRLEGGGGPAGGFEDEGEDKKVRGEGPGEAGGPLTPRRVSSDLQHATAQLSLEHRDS
Summary of the method: as §1

ETV3L = target: T7, ETV3L (Homo sapiens, UniProt Q6ZN32 1-361); settings: protein: recombinant; tags: N-terminal GST; dsDNA, one strand shown
T7 sequence: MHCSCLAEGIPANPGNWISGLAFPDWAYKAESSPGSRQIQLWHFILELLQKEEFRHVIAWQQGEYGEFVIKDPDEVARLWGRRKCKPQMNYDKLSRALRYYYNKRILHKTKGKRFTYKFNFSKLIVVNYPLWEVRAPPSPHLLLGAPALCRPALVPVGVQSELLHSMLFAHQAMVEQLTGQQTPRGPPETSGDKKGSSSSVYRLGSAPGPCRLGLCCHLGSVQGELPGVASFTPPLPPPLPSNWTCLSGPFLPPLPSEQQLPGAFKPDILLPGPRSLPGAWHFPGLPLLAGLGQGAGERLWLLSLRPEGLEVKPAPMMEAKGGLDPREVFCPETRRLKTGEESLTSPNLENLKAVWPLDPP
Summary of the method: as §1

ETS2 = target: T8, ETS2 (Homo sapiens, UniProt P15036 1-469); settings: protein: recombinant; tags: N-terminal GST; dsDNA, one strand shown
T8 sequence: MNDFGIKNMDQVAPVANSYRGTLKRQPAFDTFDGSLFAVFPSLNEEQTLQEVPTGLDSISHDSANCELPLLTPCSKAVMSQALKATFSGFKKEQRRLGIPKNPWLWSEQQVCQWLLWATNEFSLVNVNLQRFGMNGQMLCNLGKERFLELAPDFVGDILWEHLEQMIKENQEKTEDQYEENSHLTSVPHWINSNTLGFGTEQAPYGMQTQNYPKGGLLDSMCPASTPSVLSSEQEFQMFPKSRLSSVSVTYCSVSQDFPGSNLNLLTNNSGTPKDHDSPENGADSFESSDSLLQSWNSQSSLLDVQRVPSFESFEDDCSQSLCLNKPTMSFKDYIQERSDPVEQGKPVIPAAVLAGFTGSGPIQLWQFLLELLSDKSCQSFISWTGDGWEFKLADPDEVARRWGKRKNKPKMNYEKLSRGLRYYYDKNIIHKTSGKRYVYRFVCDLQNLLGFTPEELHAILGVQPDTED
Summary of the method: as §1

SPDEF = target: T9, SPDEF (Homo sapiens, UniProt O95238 1-335); settings: protein: recombinant; tags: N-terminal GST; dsDNA, one strand shown
T9 sequence: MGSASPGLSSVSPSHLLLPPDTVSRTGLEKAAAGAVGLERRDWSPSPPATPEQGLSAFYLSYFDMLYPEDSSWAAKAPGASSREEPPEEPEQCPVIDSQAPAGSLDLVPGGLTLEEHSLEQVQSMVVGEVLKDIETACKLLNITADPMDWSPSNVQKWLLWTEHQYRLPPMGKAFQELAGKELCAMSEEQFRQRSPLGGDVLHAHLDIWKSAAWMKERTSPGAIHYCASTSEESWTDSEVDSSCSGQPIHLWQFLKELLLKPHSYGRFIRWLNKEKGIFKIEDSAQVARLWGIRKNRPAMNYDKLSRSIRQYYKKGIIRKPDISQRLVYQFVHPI
Summary of the method: as §1

ETV7 = target: T10, ETV7 (Homo sapiens, UniProt Q9Y603 1-341); settings: protein: recombinant; tags: N-terminal GST; dsDNA, one strand shown
T10 sequence: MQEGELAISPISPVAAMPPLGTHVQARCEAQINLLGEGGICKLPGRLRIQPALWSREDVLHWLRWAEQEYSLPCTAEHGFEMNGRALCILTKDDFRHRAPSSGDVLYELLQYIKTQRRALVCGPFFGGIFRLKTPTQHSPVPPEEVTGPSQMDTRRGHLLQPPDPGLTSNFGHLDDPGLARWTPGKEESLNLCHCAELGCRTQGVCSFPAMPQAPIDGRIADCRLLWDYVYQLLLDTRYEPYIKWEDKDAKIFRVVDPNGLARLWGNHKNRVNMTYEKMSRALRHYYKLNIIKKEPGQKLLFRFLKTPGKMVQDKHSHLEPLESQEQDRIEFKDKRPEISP
Summary of the method: as §1

ELF5 = target: T11, ELF5 (Homo sapiens, UniProt Q9UKW6-2 1-255); settings: protein: recombinant; tags: N-terminal GST; dsDNA, one strand shown
T11 sequence: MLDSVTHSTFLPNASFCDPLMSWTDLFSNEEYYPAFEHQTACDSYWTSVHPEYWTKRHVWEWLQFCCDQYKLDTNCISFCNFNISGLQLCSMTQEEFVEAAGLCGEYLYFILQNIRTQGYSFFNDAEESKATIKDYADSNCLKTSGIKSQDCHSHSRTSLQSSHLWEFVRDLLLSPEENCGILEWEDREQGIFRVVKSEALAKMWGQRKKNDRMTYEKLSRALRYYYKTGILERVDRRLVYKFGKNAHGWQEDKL
Summary of the method: as §1

ETV3 = target: T12, ETV3 (Homo sapiens, UniProt P41162-2 1-143); settings: protein: recombinant; tags: N-terminal GST; dsDNA, one strand shown
T12 sequence: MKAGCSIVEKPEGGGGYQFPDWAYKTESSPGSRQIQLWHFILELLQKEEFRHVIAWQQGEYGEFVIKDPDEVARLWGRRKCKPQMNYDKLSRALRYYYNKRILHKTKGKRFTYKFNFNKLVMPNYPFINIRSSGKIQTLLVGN
Summary of the method: as §1

ETV6 = ETV6 (Homo sapiens, UniProt P41212 1-452); settings: protein: recombinant; tags: N-terminal GST; dsDNA, one strand shown
ETV6, sequence (P41212 whole entry): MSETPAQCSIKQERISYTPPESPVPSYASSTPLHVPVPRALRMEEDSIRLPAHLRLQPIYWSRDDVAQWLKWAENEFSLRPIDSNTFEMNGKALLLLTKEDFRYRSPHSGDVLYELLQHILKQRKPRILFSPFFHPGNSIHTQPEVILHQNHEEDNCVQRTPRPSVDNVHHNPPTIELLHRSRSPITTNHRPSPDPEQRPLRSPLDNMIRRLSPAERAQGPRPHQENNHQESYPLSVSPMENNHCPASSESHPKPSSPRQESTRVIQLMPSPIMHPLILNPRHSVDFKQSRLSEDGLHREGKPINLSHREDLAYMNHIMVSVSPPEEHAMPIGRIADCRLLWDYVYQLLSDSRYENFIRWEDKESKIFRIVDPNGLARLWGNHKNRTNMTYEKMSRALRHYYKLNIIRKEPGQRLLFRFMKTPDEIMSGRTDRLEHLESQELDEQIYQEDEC
Summary of the method: as §1

Q: Which results are given for CTCTAT?
A: binding signal (FEV): 1.11 fold enrichment (6-mer frequency, TF over GST control); binding signal (ETV5): 1.15 fold enrichment (6-mer frequency, TF over GST control); binding signal (HSF1): 1.11 fold enrichment (6-mer frequency, TF over GST control); binding signal (SPIC): 1.05 fold enrichment (6-mer frequency, TF over GST control); binding signal (ELF4): 1.18 fold enrichment (6-mer frequency, TF over GST control); binding signal (ELK4): 1.19 fold enrichment (6-mer frequency, TF over GST control); binding signal (ETV2): 1.21 fold enrichment (6-mer frequency, TF over GST control); binding signal (ELF3): 1.2 fold enrichment (6-mer frequency, TF over GST control); binding signal (CRX): 1.1 fold enrichment (6-mer frequency, TF over GST control); binding signal (ETV1): 1.13 fold enrichment (6-mer frequency, TF over GST control); binding signal (ERF): 1.22 fold enrichment (6-mer frequency, TF over GST control); binding signal (ETV3L): 1.14 fold enrichment (6-mer frequency, TF over GST control); binding signal (ETS2): 1.16 fold enrichment (6-mer frequency, TF over GST control); binding signal (SPDEF): 1.16 fold enrichment (6-mer frequency, TF over GST control); binding signal (ETV7): 1.18 fold enrichment (6-mer frequency, TF over GST control); binding signal (ELF5): 1.14 fold enrichment (6-mer frequency, TF over GST control); binding signal (ETV3): 1.08 fold enrichment (6-mer frequency, TF over GST control); binding signal (ETV6): 1.06 fold enrichment (6-mer frequency, TF over GST control)
